Screens deposited in PubChem BioAssay by National Center for Advancing Translational Sciences (NCATS).
Sampled rows, rich in hits. Any-hit rate of the full collection: about 7.3%.
SMN2 splice enh – enhancers of SMN2 splice variant expression; hit rate 2.8% among 210,000; AID 1458; HEK293 SMN2-luciferase splicing reporter, luminescence, 30-36 h; Potency, µM (highest dose often 46.1 µM), for inactives: top-dose activity change, positive = activation, most hits filed as activators; note: % of control where 0% means no effect; nearly all actives have a fitted effect of over 55% in size
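HEK293 cells carry an SMN2 minigene-luciferase reporter in which exon 7 inclusion puts luciferase in frame. Cells were seeded at 2000 cells/well, attached for 10-12 hours, then exposed to compounds for 30-36 hours at 37C before ONE-Glo luminescence.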
Rab9 promoter act – activators of Rab9 promoter | Huh7 Rab9 promoter-luciferase reporter, luminescence, 24 h | Potency, µM (doses to about 9.22 µM), for the others: at the top dose activation, negative = inhibition, most hits filed as activators | hit rate 2.8% among 320,000 | AID 485297; note: % of control where 0% means no effect; nearly all actives have a fitted effect of over 60% in size
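Huh7 cells stably carrying Rab9 promoter–luciferase reporter, plated 1500 cells/well, compound added after 2 h and incubated 24 h at 37 °C; luciferase luminescence then read after 10 min with detection reagent.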
NPC1 prom act – activates the NPC1 promoter | Huh7 NPC1 promoter luciferase reporter, 24 h | Potency, µM (highest dose often 9.22 µM), for the others: top-dose activation, hits mostly activators | hit rate 2.4% among 320,000 | AID 485313; note: % of control where 0% means no effect; nearly all actives have a fitted effect of over 60% in size
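Luciferase expression driven by the NPC1 promoter was measured in stably transfected Huh7 cells after a 24 h compound incubation, using a luciferase reagent and a luminescence read.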
FLuc modulator – firefly luciferase modulation, counter-screen for miR-21 project; P08659; purified FLuc, Km substrates, luminescence inhibition; Potency, µM (doses to about 57.5 µM), inactives show top-dose activity change, negative = inhibition, actives largely listed as inhibitors; hit rate 6.9% among 360,000;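 note: plate controls were vehicle for no effect and reference inhibitor for full effect; nearly all actives have a fitted effect of over 55% in size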
Target sequence (P08659 whole entry, looked up): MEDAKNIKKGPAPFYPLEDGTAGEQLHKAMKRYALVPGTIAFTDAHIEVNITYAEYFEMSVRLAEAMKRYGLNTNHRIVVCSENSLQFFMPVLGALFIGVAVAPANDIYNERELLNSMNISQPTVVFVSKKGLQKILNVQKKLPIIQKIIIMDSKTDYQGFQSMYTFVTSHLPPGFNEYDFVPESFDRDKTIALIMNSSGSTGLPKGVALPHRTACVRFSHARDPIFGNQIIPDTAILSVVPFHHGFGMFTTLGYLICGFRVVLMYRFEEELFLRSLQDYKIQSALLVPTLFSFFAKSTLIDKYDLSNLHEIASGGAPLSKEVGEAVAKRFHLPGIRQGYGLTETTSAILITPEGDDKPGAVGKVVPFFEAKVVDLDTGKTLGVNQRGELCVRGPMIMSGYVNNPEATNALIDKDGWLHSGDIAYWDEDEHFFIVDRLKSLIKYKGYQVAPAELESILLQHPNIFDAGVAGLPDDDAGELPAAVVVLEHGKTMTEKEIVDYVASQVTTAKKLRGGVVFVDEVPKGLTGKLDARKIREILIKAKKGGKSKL
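Purified P. pyralis luciferase (10nM final) with 10uM D-luciferin and 10uM ATP (Km levels) in 50mM Tris acetate pH 7.5, 10mM Mg acetate, 0.01% Tween-20, 0.05% BSA; qHTS 6-point titration, ~60 µM downward; luminescence read.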
Luc counter – counter-screen: inhibitors of Kinase-Glo firefly luciferase. Kinase-Glo luciferase, ATP luminescence, 8 min. Potency, µM (series often up to 38.3 µM), for inactives: at the top dose activity change, negative = inhibition, usual class: inhibitors. hit rate 0.28% among 200,000; note: % is set by controls: 0 for no effect and ±100 for the full control effect; nearly all actives have a fitted effect of over 60% in size
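Compounds were added to a substrate mix at pH 7.2 (50 mM imidazole, 10 uM ATP, within the enzyme's linear range), followed by Kinase-Glo detection reagent; luminescence was measured after 8 minutes at ambient temperature.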
ELG1 genotox – inducers of genotoxicity in HEK293T ELG1-luciferase cells; AID 504466; hit rate 1.3% among 330,000; HEK293T ELG1-luciferase reporter, luminescence, 16 h; Potency, µM (top dose mostly 46 µM), without a hit: top-dose activity change, positive = activation, usual class: activators; note: % of control where 0% means no effect; nearly all actives have a fitted effect of over 60% in size
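Cells (2,000/well) expressing the ELG1-luciferase fusion are dosed by pin tool and kept 16 hr at 37 °C, 5% CO2. Signal comes from ONE-Glo luciferase reagent after 30 min at room temperature.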
Numbers without * were called inactive; ? = inconclusive; nt = not tested or not shown; [ ] = remark or other dose. Calls come from the whole dose curve; as a rule, active = well fitted curve in the direction sought with a large enough effect; inconclusive = small, poorly fitted or top-dose-only effect, or another doubt; inactive = no such curve, though single readings can be large; an effect the other way counts as inactive or inconclusive. Potency is the fitted concentration of half-maximal effect.

SMILES | SMN2 splice enh | Rab9 promoter act | NPC1 prom act | FLuc modulator | Luc counter | ELG1 genotox
COc1cc(/C=C(\C#N)c2nc3ccccc3[nH]2)cc(OC)c1O | 8% | 19% | 1% | 12µM* | 0% | 4%
CC1CCc2c(sc(NC(=O)CSc3nc(N)cc(=O)[nH]3)c2C(N)=O)C1 (stereo unspecified) | nt | -4% | -7% | 17µM* | nt | -1%
O=C(Nc1ccc(N2CCCC2=O)cc1)c1cccc(F)c1 | 7.1µM* | 3.2µM* | 1.6µM* | 5.4µM* | 7.9µM* | 2.9µM*
COc1ccccc1C(=O)NNC(=O)c1cccc(C)c1 | nt | ? | ? | 12µM* | nt | ?
Cc1ccc(C)c(N2CCN(c3nc4ccccc4c4nc(-c5cccnc5)nn34)CC2)c1 | -2% | nt | nt | -1% | nt | nt
COc1ccc(/C=C2/C(=O)ON=C2c2ccccc2)cc1OC | 7% | -8% | -6% | 11µM* | -5% | 15%
C=CCNC(=O)C1CC(=O)N(c2ccc(OCc3ccc(F)cc3)cc2)C1 (stereo unspecified) | nt | 1.4µM* | 1.1µM* | 7.6µM* | nt | 18µM*
COc1ccc(/C=C2\SC(=S)N(NC(=O)c3ccncc3)C2=O)cc1OC | 9% | -3% | -3% | ? | 2% | 1%
O=C(NCc1ccco1)C1CC(c2ccccc2O)=NO1 (stereo unspecified) | nt | 0% | -10% | -8% | 3% | 2%
CCOc1ccc(C(=O)NCCCCNC(=O)c2ccc(OCC)cc2)cc1 | nt | ? | 3.5µM* | ? | nt | ?
O=C(c1cc(-c2ccccc2)on1)N1CCCc2ccccc21 | nt | ? | 13% | 24µM* | 3% | ?
COC(=O)c1ccc(COC(=O)c2ccccc2OC)cc1 | 10% | 25% | 12% | 19µM* | -2% | 1%
COc1ccc(NC(=O)c2ccccc2NC(=O)c2cccs2)cc1 | nt | 22% | 16% | 15µM* | nt | ?
CC(C)CN1C(=O)c2ccc(NC(=O)c3cccs3)cc2C1=O | 21% | ? | 29% | 9.5µM* | -5% | 28%
COc1ccc(C)cc1S(=O)(=O)Nc1ccc2c(c1)OCCO2 | nt | 0% | -4% | 4% | nt | -2%
COc1ccc(-c2nc(C)c(C(C)=O)n2O)cc1[N+](=O)[O-] | 24% | 13% | 4% | 17µM* | ? | 1%
O=C(Nc1ccccc1)Nc1nncs1 | -1% | 4% | -2% | ? | -3% | -1%
Cc1ccc(SCCN2CCN(CCc3ccccc3)CCC2=O)cc1 | nt | -3% | -3% | -2% | nt | 1%
Cc1ccc(NCCC(=O)c2cccs2)cc1 | 23% | 2.8µM* | ? | 21µM* | 0% | ?
Clc1ccccc1-c1nnc(-c2ccccc2Cl)o1 | 13µM* | 2.5µM* | 4µM* | 8.5µM* | -7% | ?
CCOC(=O)CN1C(=O)N[C@@H](CCc2ccccc2)C(C(=O)OC)=C1C | 4%[9.22 µM] | nt | nt | nt | -2%[7.66 µM] | nt
OC(c1ccc(Cl)cc1)C(O)c1nc2ccccc2[nH]1 (stereo unspecified) | -9% | -5% | -1% | -1% | -4% | -2%
Cc1cc(NC(=O)OC2CCCCC2)ccc1[N+](=O)[O-] | nt | 2.8µM* | 2.8µM* | 7.6µM* | nt | 22%
Cc1ccc(S(=O)(=O)Nc2nc3ccccc3nc2NCc2ccc3c(c2)OCO3)cc1C | 0% | -1% | 4% | 2% | 0% | -3%
Cc1cc(C(=O)N/N=C/c2ccc([N+](=O)[O-])s2)n[nH]1 | nt | -14% | 4% | -2% | nt | -9%
SMILES | SMN2 splice enh | Rab9 promoter act | NPC1 prom act | FLuc modulator | Luc counter | ELG1 genotox
NC(=O)c1ccsc1NC(=O)c1coc2ccccc2c1=O | 11µM* | 2µM* | ? | 2.4µM* | -12% | 7.3µM*
CCN(CC)S(=O)(=O)c1nnc(NC(=O)c2ccc(C)cc2)s1 | nt | nt | nt | -16% | nt | nt
COC(=O)CSc1nc2ccc(NC(C)=O)cc2s1 | 15% | -5% | -4% | ? | 0% | 2%
COc1ccc(CN2CC(C(=O)NCCCN3CCCCCC3)CC2=O)cc1 (stereo unspecified) | 2% | 2% | -4% | 1% | -3% | -1%
Cc1ccc(-c2cc(C(=O)N/N=C/c3c(C)nn(C)c3C)c3ccccc3n2)cc1C | ? | ? | 29% | 0.6µM* | -5% | ?
COc1ccccc1NC(=O)CSc1nnc(NC(=O)c2ccco2)s1 | nt | 8% | -1% | 15µM* | nt | 14%
NS(=O)(=O)c1ccc(N=Cc2c(O)c3ccccc3oc2=O)cc1 | -4% | 0% | -4% | -3% | -1% | -6%
O=C(O)COc1ccccc1/C=N/NC(=O)c1cc(-c2ccc(F)cc2)nc2ccccc12 | -1% | -4% | -3% | 1.9µM* | -4% | 0%
Cc1ccc(C(=O)Nc2cccc(C(=O)NC3CCCC3)c2)cc1 | nt | ? | ? | 12µM* | nt | -7%
COc1ccc(/C=N/n2c(N)nc(-c3ccccc3)c2-c2ccccc2)cc1 | -49% | 13% | 14% | ? | -6% | -4%
O=C(c1cc2cc(Br)ccc2o1)N1CCN(c2ccccc2)CC1 | nt | -1% | -1% | 19µM* | nt | ?
Cc1cccc(C(=O)Oc2ccccc2/C=N/NC(=O)c2ccc(NC(=O)C(C)(C)C)cc2)c1 | 0%[1.84 µM] | 12% | -2% | 1% | 1% | 5%
COc1ccc(C2C=C(c3ccccc3)Nc3nc(NC(=O)/C=C/c4ccccc4Cl)nn32)cc1 (stereo unspecified) | nt | nt | nt | -18% | nt | nt
O=C(NC(=O)c1ccccc1Cl)C(=O)Nc1ccc(Cl)cc1 | nt | 12% | 2% | -1% | nt | 4%
COc1ccc(S(=O)(=O)c2nnn(-c3ccccc3F)c2C)cc1 | -14% | nt | nt | -9% | nt | nt
Cc1cc(C(=O)COC(=O)c2ccc[nH]c2=O)c(C)n1-c1ccccc1 | 2.5µM* | 0.28µM* | 0.32µM* | 1.7µM* | -5% | 0.82µM*
Fc1cccc(/C=N/Nc2cc(N3CCOCC3)ncn2)c1 | nt | 2µM* | 1.8µM* | 4.8µM* | nt | ?
Cc1ccc2c(C)c(C(=O)Nc3cccnc3)oc2c1 | -18% | ? | 24% | 6.7µM* | -3% | ?
COc1ccc(/C=N/NC(=S)SC)cc1OC | -3% | -3% | -3% | 11µM* | -1% | 3%
OC1CCC(NC(=S)Nc2ccc(SC(F)F)cc2)CC1 (stereo unspecified) | 16µM* | ? | ? | 21µM* | 1% | ?
O=C(N/N=C/c1ccc2c(c1)OCO2)c1cc(-c2ccc(F)cc2)nc2ccccc12 | -21% | -4% | -3% | 5.4µM* | -20% | 1%
COc1ccccc1Nc1nnc(SCC(=O)N2CCCC2)s1 | 18% | 27% | 28% | ? | ? | ?
Cn1c(N/N=C/c2cc3ccccc3nc2Cl)nc2ccccc21 | 2.2µM* | 0.45µM* | 1µM* | 0.027µM* | 6.3µM* | ?
CCN(CC)CCCNc1oc(/C=C/c2ccccc2)nc1C#N | nt | -2% | 6% | -7% | nt | 3%
